Data taken from PubChem BioAssay AID1159580 (chemical genetic matrix, 2015).
In all, about 5,500 compounds went through this assay and about 2,000 (36%) were called active. Another 18% or so got no clear call; they are omitted. Rule as the data show it: active = normalized growth mostly below about 0.91 (no sharp cut-off); inconclusive = no clear call, values can overlap the other calls; inactive = mostly above about 0.92. This is one part of the list.

Test: chemical genetic growth profiling, strain panel (AID 1159580);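 also: tested at 20 µM; growth read once vehicle control cultures reached saturation at 30 °C; 1 = growth at the plate median or of vehicle wells; lower values mean less growth of the strain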
Conditions: S. cerevisiae deletion strains, growth OD
[1] = locus YHR030C, strain SLT2, stronger effect = lower value
[2] = locus YHR079C, strain IRE1, stronger effect = lower value
[3] = locus YJL095W, strain BCK1, stronger effect = lower value
[4] = locus YJR066W, strain TOR1, stronger effect = lower value
[5] = locus YLR113W, strain HOG1, stronger effect = lower value
[6] = locus YNL183C, strain NPR1, stronger effect = lower value
[7] = locus YOR231W, strain MKK1, stronger effect = lower value
[8] = locus YPL256C, strain CLN2, stronger effect = lower value

Measured: normalized growth

CC1(O)CC2C(CC1O)C2(C)C (stereo unspecified)
inactive: locus YAL021C, strain ccr4, stronger effect = lower value 0.988 | locus YAL026C, strain drs2, stronger effect = lower value 1 | locus YAL030W, strain snc1, stronger effect = lower value 0.99 | locus YBL061C, strain skt5, stronger effect = lower value 0.988 | locus YBR009C, strain hhf1, stronger effect = lower value 1.04 | locus YBR023C, strain chs3, stronger effect = lower value 0.999 | locus YBR171W, strain sec66, stronger effect = lower value 0.998 | locus YBR231C, strain swc5, stronger effect = lower value 0.993 | locus YBR279W, strain paf1, stronger effect = lower value 0.995 | locus YCL011C, strain gbp2, stronger effect = lower value 1 | locus YCL016C, strain dcc1, stronger effect = lower value 1.01 | locus YCL069W, strain vba3, stronger effect = lower value 1 | locus YCR088W, strain abp1, stronger effect = lower value 0.997 | locus YDL005C, strain med2, stronger effect = lower value 0.995 | locus YDL040C, strain nat1, stronger effect = lower value 0.999 | locus YDR001C, strain nth1, stronger effect = lower value 1.01 | locus YDR069C, strain doa4, stronger effect = lower value 1.02 | locus YDR137W, strain rgp1, stronger effect = lower value 1 | locus YDR159W, strain sac3, stronger effect = lower value 1 | locus YDR195W, strain ref2 0.988 | locus YDR297W, strain sur2, stronger effect = lower value 1.01 | locus YDR334W, strain swr1, stronger effect = lower value 1 | locus YDR335W, strain msn5, stronger effect = lower value 1 | locus YDR392W, strain spt3, stronger effect = lower value 1 | locus YEL003W, strain gim4, stronger effect = lower value 1.01 | locus YEL037C, strain rad23, stronger effect = lower value 1 | locus YEL061C, strain CIN8 (second series), stronger effect = lower value 0.999 | locus YER015W, strain faa2, stronger effect = lower value 0.995 | locus YER016W, strain bim1, stronger effect = lower value 0.998 | locus YER111C, strain swi4, stronger effect = lower value 0.989 | locus YER155C, strain BEM2 (second series), stronger effect = lower value 1 | locus YFR010W, strain ubp6, stronger effect = lower value 0.997 | locus YGL167C, strain pmr1, stronger effect = lower value 1.01 | locus YGL173C, strain kem1, stronger effect = lower value 0.999 | locus YGL227W, strain vid30, stronger effect = lower value 0.99 | locus YGL240W, strain doc1, stronger effect = lower value 1.01 | locus YGL253W, strain hxk2, stronger effect = lower value 1 | locus YHR013C, strain ard1, stronger effect = lower value 1 | locus YHR027C, strain rpn1, stronger effect = lower value 0.995 | [1] 1.04 | [2] 1.03 | locus YHR142W, strain chs7, stronger effect = lower value 1.01 | locus YJL092W, strain hpr5, stronger effect = lower value 1 | locus YJL095W, strain BCK1 (second series), stronger effect = lower value 0.996 | [3] 0.993 | locus YJL115W, strain asf1, stronger effect = lower value 0.996 | locus YJL129C, strain trk1, stronger effect = lower value 1 | locus YJL154C, strain vps35, stronger effect = lower value 0.994 | locus YJL164C, strain tpk1, stronger effect = lower value 0.998 | locus YJL166W, strain qcr8, stronger effect = lower value 1 | locus YJL187C, strain SWE1, stronger effect = lower value 0.995 | [4] 0.989 | locus YKL160W, strain elf1, stronger effect = lower value 0.994 | locus YKR026C, strain gcn3, stronger effect = lower value 0.994 | locus YKR091W, strain srl3, stronger effect = lower value 1 | locus YLL001W, strain dnm1, stronger effect = lower value 1 | locus YLL026W, stronger effect = lower value 0.998 | locus YLL041C, strain sdh2, stronger effect = lower value 0.991 | locus YLR027C, strain aat2, stronger effect = lower value 1 | [5] 0.976 | locus YLR221C, strain rsa3, stronger effect = lower value 0.999 | locus YLR258W, strain gsy2, stronger effect = lower value 0.982 | locus YLR262C, strain YPT6 (second series), stronger effect = lower value 1.02 | locus YLR320W, strain mms22, stronger effect = lower value 0.994 | locus YLR342W, strain FKS1, stronger effect = lower value 1 | locus YLR357W, strain rsc2, stronger effect = lower value 0.969 | locus YLR370C, strain arc18, stronger effect = lower value 1.01 | locus YLR384C, strain iki3, stronger effect = lower value 0.971 | locus YML120C, strain ndi1, stronger effect = lower value 1 | locus YMR058W, strain fet3, stronger effect = lower value 0.999 | locus YMR125W, strain sto1, stronger effect = lower value 0.988 | locus YMR129W, stronger effect = lower value 0.995 | locus YMR205C, strain PFK2, stronger effect = lower value 0.998 | locus YMR231W, strain pep5, stronger effect = lower value 1.01 | locus YNL071W, strain lat1, stronger effect = lower value 1 | [6] 0.935 | locus YNL209W, strain ssb2, stronger effect = lower value 1.01 | locus YNL248C, strain rpa49, stronger effect = lower value 1 | locus YNL322C, strain KRE1 (second series), stronger effect = lower value 0.981 | locus YNR049C, strain mso1, stronger effect = lower value 0.985 | locus YOR001W, strain rrp6, stronger effect = lower value 1.01 | locus YOR070C, strain gyp1, stronger effect = lower value 0.997 | locus YOR080W, strain dia2, stronger effect = lower value 1 | locus YOR083W, strain WHI5, stronger effect = lower value 0.999 | locus YOR106W, strain vam3, stronger effect = lower value 0.992 | [7] 1.03 | locus YOR265W, strain rbl2, stronger effect = lower value 1.01 | locus YOR270C, strain vph1, stronger effect = lower value 1.03 | locus YOR290C, strain snf2, stronger effect = lower value 1.01 | locus YPL051W, strain arl3, stronger effect = lower value 1 | locus YPL078C, strain atp4, stronger effect = lower value 0.999 | locus YPL106C, strain sse1, stronger effect = lower value 1.01 | locus YPL240C, strain hsp82, stronger effect = lower value 0.998 | [8] 1.02

CCOC(=O)C1C(c2c(F)cccc2Cl)C(C(=O)OCC)C(O)(C(F)(F)F)NC1(O)C(F)(F)F (stereo unspecified)
inactive: locus YAR019C, strain CDC15, stronger effect = lower value 0.984 | locus YBL105C, strain PKC1, stronger effect = lower value 0.988 | locus YBR135W, strain CKS1, stronger effect = lower value 0.994 | locus YBR136W, strain MEC1, stronger effect = lower value 0.979 | locus YBR160W, strain CDC28, stronger effect = lower value 0.993 | locus YDL017W, strain CDC7, stronger effect = lower value 0.99 | locus YDL028C, strain MPS1, stronger effect = lower value 0.993 | locus YDL101C, strain DUN1, stronger effect = lower value 0.983 | locus YDL108W, strain KIN28, stronger effect = lower value 0.994 | locus YDL132W, strain cdc53, stronger effect = lower value 0.993 | locus YDL214C, strain PRR2, stronger effect = lower value 0.986 | locus YDR052C, strain DBF4, stronger effect = lower value 0.99 | locus YDR054C, strain cdc34, stronger effect = lower value 0.985 | locus YDR226W, strain ADK1, stronger effect = lower value 0.992 | locus YDR477W, strain SNF1, stronger effect = lower value 0.998 | locus YER123W, strain YCK3, stronger effect = lower value 0.966 | locus YER133W, strain GLC7, stronger effect = lower value 0.988 | locus YFL009W, strain cdc4, stronger effect = lower value 0.991 | locus YFL029C, strain CAK1, stronger effect = lower value 0.981 | locus YFR003C, strain YPI1, stronger effect = lower value 0.992 | locus YFR019W, strain FAB1, stronger effect = lower value 0.942 | locus YFR028C, strain CDC14, stronger effect = lower value 0.991 | locus YGR040W, strain KSS1, stronger effect = lower value 0.994 | locus YGR052W, strain FMP48, stronger effect = lower value 1.05 | locus YGR092W, strain DBF2, stronger effect = lower value 1 | [1] 0.964 | [2] 0.971 | locus YHR082C, strain KSP1, stronger effect = lower value 0.994 | locus YHR205W, strain SCH9, stronger effect = lower value 0.965 | locus YIL147C, strain SLN1, stronger effect = lower value 0.987 | [3] 0.982 | locus YJL128C, strain PBS2, stronger effect = lower value 0.965 | locus YJL157C, strain FAR1, stronger effect = lower value 0.994 | locus YJR016C, strain ILV3, stronger effect = lower value 0.996 | locus YJR066W, strain TOR1 (second series), stronger effect = lower value 0.951 | [4] 0.969 | locus YKL048C, strain ELM1, stronger effect = lower value 0.988 | locus YKL067W, strain YNK1, stronger effect = lower value 0.987 | locus YKL101W, strain HSL1, stronger effect = lower value 0.989 | locus YKL193C, strain SDS22, stronger effect = lower value 0.99 | locus YKL203C, strain TOR2, stronger effect = lower value 1.06 | [5] 0.926 | locus YLR133W, strain CKI1, stronger effect = lower value 0.985 | locus YLR403W, strain SFP1, stronger effect = lower value 0.986 | locus YML070W, strain DAK1, stronger effect = lower value 0.987 | locus YMR001C, strain CDC5, stronger effect = lower value 0.99 | locus YMR205C, strain PFK2 (second series), stronger effect = lower value 0.997 | locus YMR277W, strain FCP1, stronger effect = lower value 0.991 | locus YNL006W, strain LST8, stronger effect = lower value 0.996 | locus YNL020C, strain ARK1, stronger effect = lower value 0.994 | locus YNL161W, strain CBK1, stronger effect = lower value 0.991 | [6] 0.977 | locus YNL207W, strain RIO2, stronger effect = lower value 0.992 | locus YNL222W, strain SSU72, stronger effect = lower value 0.996 | locus YNL307C, strain MCK1 (second series), stronger effect = lower value 0.986 | locus YOL078W, strain AVO1, stronger effect = lower value 0.998 | locus YOL136C, strain PFK27, stronger effect = lower value 0.979 | locus YOR061W, strain CKA2, stronger effect = lower value 0.996 | locus YOR119C, strain RIO1, stronger effect = lower value 1.03 | [7] 1 | locus YOR329C, strain SCD5, stronger effect = lower value 0.986 | locus YPL031C, strain PHO85, stronger effect = lower value 0.99 | locus YPL153C, strain RAD53, stronger effect = lower value 0.992 | locus YPL204W, strain HRR25, stronger effect = lower value 0.984 | locus YPL209C, strain IPL1, stronger effect = lower value 0.988 | [8] 0.935 | locus YPR025C, strain CCL1, stronger effect = lower value 0.986 | locus YPR106W, strain ISR1, stronger effect = lower value 0.991 | locus YPR111W, strain DBF20, stronger effect = lower value 0.984 | strain NNK1, stronger effect = lower value 0.987 | strain TSCII, stronger effect = lower value 0.995

CN1CC[C@@]2(C)c3cc(O)ccc3N(C)C12 (stereo partly specified)
inactive: locus YAL040C, strain CLN3, stronger effect = lower value 0.971 | locus YCL061C, strain MRC1 (second series), stronger effect = lower value 0.995 | locus YDR150W, strain NUM1, stronger effect = lower value 0.977 | locus YDR363W, strain ESC2, stronger effect = lower value 1.02 | locus YER002W, strain NOP16, stronger effect = lower value 0.998 | locus YGR078C, strain PAC10, stronger effect = lower value 0.982 | locus YGR229C, strain SMI1, stronger effect = lower value 1.03 | locus YJR075W, strain HOC1, stronger effect = lower value 1.01 | locus YMR263W, strain SAP30, stronger effect = lower value 0.993 | locus YMR307W, strain GAS1, stronger effect = lower value 1.02 | locus YNL153C, strain GIM3, stronger effect = lower value 0.941 | locus YNL175C, strain NOP13, stronger effect = lower value 0.989 | locus YNL197C, strain WHI3, stronger effect = lower value 0.969 | locus YNL224C, strain SQS1, stronger effect = lower value 1.02 | locus YOR083W, strain WHI5 (second series), stronger effect = lower value 0.975 | locus YPL055C, strain LGE1, stronger effect = lower value 0.985
